Experimental data taken from publication PMC7862700, “An all-to-all approach to the identification of sequence-specific readers for epigenetic DNA modifications on cytosine”.

target: T1, ETV3 (Homo sapiens, UniProt P41162-2 1-143); assay: DAPPL (digital affinity profiling via proximity ligation, sequencing); 10 mM Tris-HCl pH 7.5, 50 mM NaCl, 1 mM DTT, 4% glycerol, room temperature, 30 min; GST-TFs on glutathione beads, 16-mer random dsDNA library, 0.1% formaldehyde crosslink after washing; high values mean tight binding; settings: protein: recombinant; tags: N-terminal GST; dsDNA, one strand shown
T1 sequence: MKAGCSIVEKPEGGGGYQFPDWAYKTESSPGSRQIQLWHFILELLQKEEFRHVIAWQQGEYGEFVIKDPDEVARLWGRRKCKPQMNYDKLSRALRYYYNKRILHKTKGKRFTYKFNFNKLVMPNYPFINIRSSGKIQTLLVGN
Outline: (§1)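 Binding signal is each hexamer's read frequency for a factor divided by its frequency in the tag-only sample. The factors were GST-fused human transcription factors from yeast, captured on glutathione beads, DNA-barcoded and pooled with that sample. Pools were incubated with 200 nmole of a random double-stranded 16-mer DNA library in Tris/NaCl/DTT/glycerol buffer at room temperature for 30 min, then washed, crosslinked with 0.1% formaldehyde, proximity-ligated with BsaI/T4 ligase (1 h, 37 °C), PCR-amplified and sequenced on an Illumina NextSeq500.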

Row | Sequence | binding signal
1 | TTTCAA | 1.31 fold enrichment (6-mer frequency, TF over GST control)
2 | AATCAG | 1.07 fold enrichment (6-mer frequency, TF over GST control)
3 | TAAAGA | 1.08 fold enrichment (6-mer frequency, TF over GST control)
4 | ACATAC | 1.18 fold enrichment (6-mer frequency, TF over GST control)
5 | GCCTTT | 1.33 fold enrichment (6-mer frequency, TF over GST control)
6 | TTTGTC | 1.29 fold enrichment (6-mer frequency, TF over GST control)
7 | CCCACG | 1.11 fold enrichment (6-mer frequency, TF over GST control)
8 | CTGACA | 1.24 fold enrichment (6-mer frequency, TF over GST control)
9 | ACTGGC | 1.07 fold enrichment (6-mer frequency, TF over GST control)
10 | CTCCAT | 1.27 fold enrichment (6-mer frequency, TF over GST control)
11 | GCTCTT | 1.48 fold enrichment (6-mer frequency, TF over GST control)
12 | CCTCGC | 1.45 fold enrichment (6-mer frequency, TF over GST control)
13 | ATGTGT | 1.01 fold enrichment (6-mer frequency, TF over GST control)
14 | ACTCAT | 1.3 fold enrichment (6-mer frequency, TF over GST control)
15 | TAAACA | 1.25 fold enrichment (6-mer frequency, TF over GST control)
16 | GTAATC | 1.1 fold enrichment (6-mer frequency, TF over GST control)
17 | CCGATC | 1.25 fold enrichment (6-mer frequency, TF over GST control)
18 | TTTGGG | 1.32 fold enrichment (6-mer frequency, TF over GST control)
19 | CCGGAA | 6.2 fold enrichment (6-mer frequency, TF over GST control)
20 | ACGACA | 1.08 fold enrichment (6-mer frequency, TF over GST control)

Row | Sequence | binding signal
21 | TAACCA | 1.13 fold enrichment (6-mer frequency, TF over GST control)
22 | ACTGCA | 1.17 fold enrichment (6-mer frequency, TF over GST control)
23 | ATTGTC | 1.22 fold enrichment (6-mer frequency, TF over GST control)
24 | AGGAAA | 1.52 fold enrichment (6-mer frequency, TF over GST control)
25 | AGATGC | 1.06 fold enrichment (6-mer frequency, TF over GST control)
26 | ATTCAG | 1.12 fold enrichment (6-mer frequency, TF over GST control)
27 | TTGCAC | 1.23 fold enrichment (6-mer frequency, TF over GST control)
28 | CGGTCT | 1.22 fold enrichment (6-mer frequency, TF over GST control)
29 | TCCTTA | 1.74 fold enrichment (6-mer frequency, TF over GST control)
30 | CCGCTA | 1.34 fold enrichment (6-mer frequency, TF over GST control)
31 | TGCGAC | 1.27 fold enrichment (6-mer frequency, TF over GST control)
32 | CCCCGG | 1.43 fold enrichment (6-mer frequency, TF over GST control)
33 | CACCCG | 1.25 fold enrichment (6-mer frequency, TF over GST control)
34 | TGCACC | 1.24 fold enrichment (6-mer frequency, TF over GST control)
35 | TGGGCT | 1.41 fold enrichment (6-mer frequency, TF over GST control)
36 | CCAAAT | 1.03 fold enrichment (6-mer frequency, TF over GST control)
37 | ATGTCC | 1.8 fold enrichment (6-mer frequency, TF over GST control)
38 | TGATCC | 1.24 fold enrichment (6-mer frequency, TF over GST control)
39 | TACAAG | 1.02 fold enrichment (6-mer frequency, TF over GST control)
40 | TTCACA | 1.13 fold enrichment (6-mer frequency, TF over GST control)

target: ETV6 (Homo sapiens, UniProt P41212 1-452); assay: as above; settings: protein: recombinant; tags: N-terminal GST; dsDNA, one strand shown
Sequence (P41212 whole entry): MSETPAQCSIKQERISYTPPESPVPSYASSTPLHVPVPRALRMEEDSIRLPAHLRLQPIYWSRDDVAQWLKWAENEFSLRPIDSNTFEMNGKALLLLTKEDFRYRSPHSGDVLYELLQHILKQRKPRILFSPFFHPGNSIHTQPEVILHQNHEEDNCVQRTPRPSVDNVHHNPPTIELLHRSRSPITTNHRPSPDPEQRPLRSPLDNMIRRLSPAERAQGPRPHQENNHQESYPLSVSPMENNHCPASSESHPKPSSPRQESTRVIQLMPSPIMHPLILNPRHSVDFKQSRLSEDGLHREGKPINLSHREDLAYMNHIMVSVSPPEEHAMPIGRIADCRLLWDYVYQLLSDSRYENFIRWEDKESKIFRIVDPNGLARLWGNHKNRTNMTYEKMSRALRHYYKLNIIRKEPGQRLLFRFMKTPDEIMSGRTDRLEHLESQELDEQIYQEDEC
Outline: as §1

Row | Sequence | binding signal
41 | TTTCAA | 1.21 fold enrichment (6-mer frequency, TF over GST control)
42 | AATCAG | 1.14 fold enrichment (6-mer frequency, TF over GST control)
43 | TAAAGA | 1.06 fold enrichment (6-mer frequency, TF over GST control)
44 | ACATAC | 1.17 fold enrichment (6-mer frequency, TF over GST control)
45 | GCCTTT | 1.38 fold enrichment (6-mer frequency, TF over GST control)
46 | TTTGTC | 1.17 fold enrichment (6-mer frequency, TF over GST control)
47 | CCCACG | 1.09 fold enrichment (6-mer frequency, TF over GST control)
48 | CTGACA | 1.24 fold enrichment (6-mer frequency, TF over GST control)
49 | ACTGGC | 1.15 fold enrichment (6-mer frequency, TF over GST control)
50 | CTCCAT | 1.35 fold enrichment (6-mer frequency, TF over GST control)
51 | GCTCTT | 1.45 fold enrichment (6-mer frequency, TF over GST control)
52 | CCTCGC | 1.25 fold enrichment (6-mer frequency, TF over GST control)
53 | ATGTGT | 1.12 fold enrichment (6-mer frequency, TF over GST control)
54 | ACTCAT | 1.31 fold enrichment (6-mer frequency, TF over GST control)
55 | TAAACA | 1.25 fold enrichment (6-mer frequency, TF over GST control)
56 | GTAATC | 1.2 fold enrichment (6-mer frequency, TF over GST control)
57 | CCGATC | 1.17 fold enrichment (6-mer frequency, TF over GST control)
58 | TTTGGG | 1.3 fold enrichment (6-mer frequency, TF over GST control)
59 | CCGGAA | 6.11 fold enrichment (6-mer frequency, TF over GST control)
60 | ACGACA | 1.22 fold enrichment (6-mer frequency, TF over GST control)

Row | Sequence | binding signal
61 | TAACCA | 1.04 fold enrichment (6-mer frequency, TF over GST control)
62 | ACTGCA | 1.2 fold enrichment (6-mer frequency, TF over GST control)
63 | ATTGTC | 1.13 fold enrichment (6-mer frequency, TF over GST control)
64 | AGGAAA | 1.75 fold enrichment (6-mer frequency, TF over GST control)
65 | AGATGC | 1.04 fold enrichment (6-mer frequency, TF over GST control)
66 | ATTCAG | 1.02 fold enrichment (6-mer frequency, TF over GST control)
67 | TTGCAC | 1.26 fold enrichment (6-mer frequency, TF over GST control)
68 | CGGTCT | 1.09 fold enrichment (6-mer frequency, TF over GST control)
69 | TCCTTA | 1.63 fold enrichment (6-mer frequency, TF over GST control)
70 | CCGCTA | 1.4 fold enrichment (6-mer frequency, TF over GST control)
71 | TGCGAC | 1.28 fold enrichment (6-mer frequency, TF over GST control)
72 | CCCCGG | 1.21 fold enrichment (6-mer frequency, TF over GST control)
73 | CACCCG | 1.11 fold enrichment (6-mer frequency, TF over GST control)
74 | TGCACC | 1.19 fold enrichment (6-mer frequency, TF over GST control)
75 | TGGGCT | 1.32 fold enrichment (6-mer frequency, TF over GST control)
76 | CCAAAT | 1.06 fold enrichment (6-mer frequency, TF over GST control)
77 | ATGTCC | 1.57 fold enrichment (6-mer frequency, TF over GST control)
78 | TGATCC | 1.26 fold enrichment (6-mer frequency, TF over GST control)
79 | TACAAG | 1.04 fold enrichment (6-mer frequency, TF over GST control)
80 | TTCACA | 1.13 fold enrichment (6-mer frequency, TF over GST control)
